Measured values reported in PubChem BioAssay AID2029 (NMMLSC, 2009).
Values joined by “and” are separate entries in the source; they are usually repeats but may differ in a detail not shown here. Identical values can stand only once. In all, about 320,000 compounds went through this assay and about 210 (0.066%) were called active. The list comes from a sample in which actives are over-represented; it also holds similar structures and randomly drawn compounds. A number with no mark means an inactive call.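 The calls were made as follows: active = GFP response relative to DMSO above a set limit, near the screen mean plus 3 SD (cut at about 150% in these data); inconclusive = Fewer than 70 cells measured for a yeast strain; inactive = the rest.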

Assay: TOR pathway RTG branch CIT2 reporter changes – S. cerevisiae, GFP fusion, multiplex flow cytometry, MLPCN library, primary screen (AID 2029);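 also: ratio of well median GFP fluorescence to mean of DMSO wells on the plate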
Conditions: S. cerevisiae CIT2-GFP strain, 3 h, at 10 µM, stronger effect = higher value, 100 means same as DMSO wells

| SMILES | GFP response vs DMSO |
| --- | --- |
| O=C(c1ccco1)N1CCN(C(=O)C2CC(c3ccc(Cl)c(Cl)c3)=NO2)CC1 (centres undefined) | 89% |
| CCCCOc1ccc(C(=O)NCC(=O)OCC(=O)c2c(N)n(C)c(=O)n(C)c2=O)cc1 | 92.4% |
| O=C(COC(=O)c1cc(S(=O)(=O)N2CCOCC2)ccc1Cl)NCCc1ccccc1 | 98.2% |
| O=c1[nH]c(CN2CCN(S(=O)(=O)c3ccc4c(c3)OCCO4)CC2)nc2sc3c(c12)CCCC3 | 101% |
| Cc1cccc(N(C)C(=O)c2cc(S(=O)(=O)N3CCCCC3)c[nH]2)c1 | 105% |
| CN(CC(=O)Nc1ccc(C(N)=O)cc1)S(=O)(=O)c1ccc2c(c1)OCCO2 | 110% |
| O=C(Oc1cccc(C(=S)N2CCOCC2)c1)c1cccc(Cl)c1 | 94.4% |
| CN(c1ccccc1)c1ccc(/C=c2\s/c(=C(/C#N)C(=O)C(C)(C)C)n(Cc3ccco3)c2=O)cc1 | 352% (active) |
| Cc1cccc(NS(=O)(=O)c2ccc(C)c(C(=O)NCc3cccnc3)c2)c1 | 107% |
| COc1cc(CO)c(C2(CO)CCCC2)cc1OC | 94.8% |
| CC(C)c1ccc2c(c1)c(SC(C)(C)C)c(CC(C)(C)C(=O)O)n2Cc1ccc(Cl)cc1 | 112% and 88.8% |
| Cc1cc(C)cc(NS(=O)(=O)Cc2ccccc2)c1 | 103% |
| O=C(NCC1CCCO1)c1ccccc1-c1nc(-c2ccccc2Cl)no1 (centres undefined) | 77% |
| OCCN1CCOCCOCCN(CCO)CCN(CCO)CC1 | 90.9% |
| COc1ccc(NC(=O)CCn2ccnc2)c(OC)c1 | 106% |
| CC1(C)CC(=O)C=C(N2CCOCC2)C1 | 93.2% |
| Cc1ccccc1OC(=O)Cn1c(C(F)(F)F)nc2ccccc21 | 84.2% |
| CC1CCC(C(C)C)C(=O)/C1=C\c1ccc(NC(=O)CCC(=O)O)cc1 (centres undefined) | 103% |
| CCN(CC)P(=O)(/C(Cl)=C\Nc1c(C)n(C)n(-c2ccccc2)c1=O)N(CC)CC | 113% |
| NC(=O)c1ncc(C(F)(F)F)cc1Oc1ccc(F)cc1 | 99.4% |

| SMILES | GFP response vs DMSO |
| --- | --- |
| CCc1n[nH]c(=S)n1/N=C/c1c[nH]c2ccc(Br)cc12 | 106% |
| CC(=O)N(CCCN(C)C)c1nc2ccc(C)cc2s1 | 111% |
| COc1ccc(/C=C(\C#N)c2c[nH]c3ccccc23)cc1 | 79.6% |
| O=C(N/N=C1\CCSC1)c1cc(Cl)ccc1O | 102% |
| Cc1cc(C(=O)COc2ccccc2Cl)c(C)n1C1CC1 | 80.4% |
| COc1cc([N+](=O)[O-])cc([N+](=O)[O-])c1NC(=O)N1CCOCC1 | 110% |
| COc1ccc(-c2nc(CS(=O)(=O)CC(=O)NCc3cccc(Br)c3)c(C)o2)cc1 | 150% (active) |
| C#CCN(N(C)c1ncc(C(F)(F)F)cc1Cl)S(=O)(=O)c1ccc2ccccc2c1 | 101% |
| Cn1ccc(NC(=O)Nc2ccc(Cl)cc2)n1 | 95.9% |
| CN(C)S(=O)(=O)c1cccc(NC(=O)COc2ccc3ccccc3c2)c1 | 90.9% |
| COCCNC(=O)CN(Cc1ccco1)C(=O)CCC(=O)Nc1nccs1 | 105% |
| Cc1ccc2nc(N(CCN(C)C)C(=O)C3=COCCO3)sc2c1 | 161% (active) |
| CC1CC1C(=O)OCC(=O)c1c(N)n(C)c(=O)n(C)c1=O (centres undefined) | 97.2% |
| CCOc1ccc(OCC)c(NC(=O)CSc2nnc(Cn3cnc4ccccc43)n2C)c1 | 99% |
| COc1ccc(C(=O)N2CCCCC2C(=O)Nc2ccc(-n3nc(C)cc3C)cc2)o1 (centres undefined) | 109% |
| CC(C)Oc1ccc(CCc2n[nH]c(=S)n2Cc2ccccc2)cc1 | 98.5% |
| COc1ccc(CNS(=O)(=O)c2cc(-c3cc(C)no3)ccc2C(C)C)cc1 | 95.4% |
| COc1ccc(NC(=O)CC(NC(C)c2ccccc2)C(=O)O)cc1 (centres undefined) | 101% |
| CC(C)Oc1ccc(/C=N/NC(=O)c2nnn(-c3nonc3N)c2CN(C)C2CCCCC2)cc1 | 99.5% |
| COc1cc(OC)cc(-c2c(C#Cc3ccsc3)c3cc(-c4ccc(SC)cc4)ccc3n2C)c1 | 109% |

| SMILES | GFP response vs DMSO |
| --- | --- |
| COc1ccc(NC(=O)CN(C)C(=O)c2n[nH]c3ccccc23)cc1 | 101% |
| CCn1c(SCC(=O)Nc2ccccc2F)nc2c(c1=O)SC(C)C2 (centres undefined) | 100% |
| O=C(NNc1cc(Cl)ccc1Cl)c1cccnc1Cl | 107% |
| Cc1cc(NC(=O)/C=C/C(=O)N(CC(=O)NC2CCCC2)c2ccc(F)cc2)no1 | 96.7% |
| C/C(CCC(=O)OC[C@H]1O[C@H](C#Cc2ccccc2)C=C[C@@H]1Oc1ccc(C)cc1)=N\OC[C@@H](O)[C@H]1O[C@@H]2OC(C)(C)O[C@@H]2[C@H]1O | 109% |
| COc1ccccc1NC(=O)C[n+]1ccccc1 | 120% |
| NC(=O)c1oc2ccccc2c1NC(=O)CS(=O)(=O)c1ccccc1 | 110% |
| CO[C@H]1[C@@H]2C=CO[C@@H](O[C@H]3O[C@@H](CO)[C@H](O)[C@@H](O)[C@@H]3O)[C@@H]2[C@@]2(CO)O[C@@H]12 | 109% |
| Cc1noc(C)c1CSc1nc2cc(S(=O)(=O)N3CCOCC3)ccc2o1 | 111% |
| CCn1c(/C=C/Nc2ccccc2)[n+](CC)c2ccc(C(=O)OCC(F)(F)F)cc21 | 97.8% |
| COc1ccc(S(=O)(=O)NCCOc2ccccc2)cc1F | 94.3% |
| COc1ccc([C@H]2CC(=O)C=C(/C=C/c3ccc(Cl)cc3)C2)cc1 | 104% |
| O=C1Nc2cc(Cl)c(Cl)cc2N(O)N1c1cc(Cl)cc(Cl)c1 | 97.6% |
| C/C(=N\NC(=O)c1cc2c(s1)CCC(C)C2)c1cccnc1 (centres undefined) | 104% |
| N#Cc1nc(N)nc(N(c2ccccc2)c2ccccc2)n1 | 113% |
| CCCCC[C@@H]1C=C(C(=O)O)[C@H](c2ccc(C#N)cc2)N1S(=O)(=O)c1ccc(C)cc1 | 88.2% |
| Cc1ccc(NC(=O)C(CC(=O)O)C2CCCO2)c(C)c1 (centres undefined) | 98.9% |
| N#Cc1cccc(NC(=O)CN2CCCCCC2)c1 | 100% |
| O=C(N/N=C/c1c[nH]c2ccccc12)c1ccccc1O | 80.8% |
